Experimental data as given in PubChem BioAssay.
Results filed as inconclusive are left out. Calls of active or inactive are those of the source. Unless noted, cut-off not given; nearly all actives show AC50 up to about 26 µM.

Assays:
[1] = growth inhibition of DIPG glioma cells, dose response, cell-based, SU-DIPG-XVII, MIPE5.0, CellTiter-Glo, qHTS (AID 1347060); conditions: SU-DIPG-XVII viability, CellTiter-Glo ATP luminescence;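 on AC50: cells exposed to compound for 48 hours before viability readout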
[2] = growth inhibition of DIPG glioma cells, dose response, cell-based, SU-DIPG-XIII, MIPE4.0, CellTiter-Glo, qHTS (AID 1347061; cut-off not given, nearly all actives have AC50 up to about 37 µM;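 further: cells exposed to compound for 48 hours before readout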); conditions: SU-DIPG-XIII viability, CellTiter-Glo ATP luminescence
[3] = growth inhibition of DIPG glioma cells, dose response, cell-based, JHH-DIPG-1, MIPE4.0, CellTiter-Glo, qHTS (AID 1347062; cut-off not given, nearly all actives have AC50 up to about 27 µM;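 on AC50: cells exposed to compound for two days before readout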); conditions: JHH-DIPG-1 viability, CellTiter-Glo ATP luminescence
[4] = growth inhibition of DIPG glioma cells, dose response, cell-based, SU-DIPG-IV, MIPE4.0, CellTiter-Glo, qHTS (AID 1347063; cut-off not given, nearly all actives have AC50 up to about 30 µM;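 further: compound exposure lasted 48 hours before the viability readout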); conditions: SU-DIPG-IV viability, CellTiter-Glo ATP luminescence
[5] = growth inhibition of DIPG glioma cells, dose response, cell-based, SU-DIPG-XIII, MIPE5.0, CellTiter-Glo, qHTS (AID 1347064; cut-off not given, nearly all actives have AC50 up to about 23 µM;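 on AC50: cells exposed to compound for 48 hours before the viability read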); conditions: SU-DIPG-XIII viability, CellTiter-Glo ATP luminescence
[6] = viability loss in pontine glioma line – cell-based, SU-DIPG-XXV, MIPE5.0, CellTiter-Glo, qHTS, dose response (AID 1347065); conditions: CellTiter-Glo ATP luminescence;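 further: cells exposed to compound for 48 hours before ATP readout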
[7] = SU-DIPG-VI glioma cell viability, MIPE4.0 library, CellTiter-Glo luminescence, qHTS (AID 1347066; cut-off not given, nearly all actives have AC50 up to about 30 µM;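 further: cells exposed to compound for 48 hours before readout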); conditions: CellTiter-Glo ATP luminescence
[8] = JHH-DIPG-1 glioma cell viability, MIPE5.0 library, CellTiter-Glo luminescence, qHTS (AID 1347067); conditions: JHH-DIPG-1 glioma viability, CellTiter-Glo ATP luminescence;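 further: cells exposed to compound for 48 hours before readout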
[9] = SU-DIPG-XXV glioma cell viability, MIPE5.0 library, qHTS (AID 1347068; cut-off not given, nearly all actives have IC50 up to about 30 µM;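 on IC50: cells exposed to compound for 48 hours before viability readout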)
[10] = sensitizers of A549 cells to miR-34 induction, primary screen, imaging, A549 dox-inducible miR-34, nuclei and caspase counts (AID 1347080;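 active means compounds whose cell count with miR-34 switched on is under 0.7 times the count with it off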); conditions: A549 miR-34 inducible, Hoechst nuclei count, 48 h

C=CCNC1=C2C[C@@H](C)C[C@H](OC)[C@H](O)[C@@H](C)/C=C(\C)[C@H](OC(N)=O)[C@@H](OC)/C=C\C=C(/C)C(=O)NC(=CC1=O)C2=O
active: AC50 [1] 1.18 µM | AC50 [2] 1.05 µM | AC50 [3] 2.64 µM | AC50 [4] 0.118 µM | AC50 [6] 7.42 µM | AC50 [7] 14.8 µM | AC50 [8] 0.934 µM | IC50 [9] 10.5 µM
inactive: outcome [5] | fold change ([10]; stronger effect = lower value, cell number ratio, induced over uninduced) 1.02
1940: cell count ([10]; measured here: total cells with miR-34 induction, stronger effect = lower value)
1900: cell count ([10]; measured here: total cells without miR-34 induction)
1.33: fold change ([10]; measured here: relative caspase fold change +Dox/-Dox)

O=C(Nc1ccccc1Br)N[C@@H]1CCN(c2ccc(C(F)(F)F)cn2)C1
inactive: outcome [1] | outcome [2] | outcome [3] | outcome [4] | outcome [5] | outcome [6] | outcome [7] | outcome [8] | outcome [9]

O=C(O)[C@@H](c1ccc(OCc2ccc3ccccc3n2)cc1)C1CCCC1
inactive: outcome [1] | outcome [2] | outcome [3] | outcome [4] | outcome [5] | outcome [6] | outcome [7] | outcome [8] | outcome [9]

COc1ccc2c(OCc3nnc4ccc(-c5ccccc5)nn34)ccnc2c1
inactive: outcome [1] | outcome [2] | outcome [3] | outcome [4] | outcome [5] | outcome [6] | outcome [7] | outcome [8] | outcome [9]

CO[C@H]1/C=C\C=C(\C)C(=O)NC2=CC(=O)C(NCCN(C)C)=C(C[C@@H](C)C[C@H](OC)[C@H](O)[C@@H](C)/C=C(/C)[C@@H]1OC(N)=O)C2=O
active: AC50 [1] 0.0525 µM | AC50 [2] 0.0833 µM | AC50 [3] 0.187 µM | AC50 [4] 0.0132 µM | AC50 [5] 0.118 µM | AC50 [6] 0.235 µM | AC50 [7] 5.26 µM | AC50 [8] 0.0742 µM | IC50 [9] 1.18 µM

COc1ccc(S(=O)(=O)Nc2cc(-c3c(O)ccc4ccccc34)c(O)c3ccccc23)cc1
active: AC50 [1] 0.105 µM | AC50 [2] 13.2 µM | AC50 [3] 18.7 µM | AC50 [4] 7.43 µM | AC50 [5] 3.32 µM | AC50 [6] 2.35 µM | AC50 [7] 4.69 µM | AC50 [8] 2.95 µM
inactive: outcome [9]

C=C1C(=O)[C@@]23C(CC[C@@H]1[C@H]2O)[C@@]12CO[C@]3(O)[C@@H](O)[C@@H]1C(C)(C)CC[C@@H]2O (stereo not given in full)
active: AC50 [1] 9.34 µM | AC50 [2] 7.43 µM | AC50 [3] 4.18 µM | AC50 [4] 2.35 µM | AC50 [5] 6.61 µM | AC50 [6] 8.33 µM | AC50 [7] 3.72 µM | AC50 [8] 5.9 µM | IC50 [9] 9.34 µM

c1cc(CN2CCCNCCNCCCNCC2)ccc1CN1CCCNCCNCCCNCC1
inactive: outcome [1] | outcome [2] | outcome [3] | outcome [4] | outcome [5] | outcome [6] | outcome [7] | outcome [8] | outcome [9]

CC(C)(O)[C@H]1CC[C@@](C)([C@H]2[C@@H](O)C[C@@]3(C)[C@@H]4C[C@H](O[C@@H]5O[C@H](CO)[C@@H](O)[C@H](O)[C@H]5O)[C@H]5C(C)(C)[C@@H](O[C@@H]6OC[C@@H](O)[C@H](O)[C@H]6O)CC[C@@]56C[C@@]46CC[C@]23C)O1
inactive: outcome [1] | outcome [2] | outcome [3] | outcome [4] | outcome [5] | outcome [6] | outcome [7] | outcome [8] | outcome [9]
